{"source": "the supplement of paper PMC11634586", "data": [{"system": "NCI-H1688", "experiment": "inhibition of cell viability relative to untreated control (fraction); higher = stronger growth inhibition, active = 0.5 or more", "details": "30 µM; 24 h", "how_it_was_run": "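NCI-H1688 small cell lung cancer cells were plated in 96-well plates at 3 × 10^3 cells/well, and 24 h later they were exposed to a natural compound library (TargetMol) at 30 µM for 24 h at 37°C with 5% CO2. Viability was measured in triplicate using Cell Counting Kit-8, read as absorbance at 450 nm. Inhibition of cell viability is given as a fraction, calculated from viability normalised to untreated cells.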", "values": [{"molecule": "Cc1cc(O)cc(O[C@@H]2O[C@H](CO)[C@@H](O)[C@H](O)[C@H]2O)c1", "note": "[Orcinol glucoside]", "inhibition of cell viability": "0.0244 (inactive)"}, {"molecule": "NC(=O)NCCC[C@H](N)C(=O)O", "note": "[Citrulline]", "inhibition of cell viability": "-0.126 (inactive)"}, {"molecule": "CCC(C)C(NC(=O)CNC(=O)C(CCC(N)=O)NC(=O)C1CCCN1C(=O)C(CC(=O)O)NC(=O)C(CCCNC(=N)N)NC(=O)C(NC(=O)C(NC(=O)C(N)CCCNC(=N)N)C(C)C)C(C)C)C(=O)NC(CCCNC(=N)N)C(=O)NC(C)C(=O)NC(Cc1c[nH]c2ccccc12)C(=O)NC(C(=O)NC(C)C(=O)NC(Cc1c[nH]c2ccccc12)C(=O)NC(CCCNC(=N)N)C(=O)NC(CC(N)=O)C(=O)NC(CCCNC(=N)N)C(=O)O)C(C)C", "note": "(stereo not drawn) [Lysozyme]", "inhibition of cell viability": "0.471 (inactive)"}, {"molecule": "CC1(C)[C@@H](O[C@H]2O[C@H](C(=O)O)[C@@H](O)[C@H](O)[C@H]2O[C@@H]2O[C@H](C(=O)O)[C@@H](O)[C@H](O)[C@H]2O)CC[C@]2(C)[C@H]3C(=O)C=C4[C@@H]5C[C@@](C)(C(=O)O)CC[C@]5(C)CC[C@@]4(C)[C@]3(C)CC[C@@H]12", "note": "[Glycyrrhizin (Glycyrrhizic Acid)]", "inhibition of cell viability": "-0.0055 (inactive)"}, {"molecule": "N[C@@H](CCC(=O)N[C@@H](CS)C(=O)NCC(=O)O)C(=O)O", "note": "[Glutathione]", "inhibition of cell viability": "-0.00752 (inactive)"}, {"molecule": "C[C@H]1[C@@H](O)O[C@@H]2O[C@@]3(C)CC[C@H]4[C@H](C)CC[C@@H]1[C@@]24OO3", "note": "[Dihydroartemisinin]", "inhibition of cell viability": "0.644 (active)"}, {"molecule": "N[C@@H](Cc1ccc(O)c(O)c1)C(=O)O", "note": "[Levodopa]", "inhibition of cell viability": "0.167 (inactive)"}, {"molecule": "COc1c(O)cc2oc3cc(O)c(CC=C(C)C)c(O)c3c(=O)c2c1CC=C(C)C", "note": "[Mangostin]", "inhibition of cell viability": "1 (active)"}]}]}
